Experimental data: PubChem BioAssay

Test: probe aLefty1 binding on compound microarray – biochemical, small-molecule microarray, 635/667 nm fluorescence, primary screen (AID 1153);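 note: score merges spot fluorescence with signal-to-noise ratio from the scanned slide images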
Settings: higher = more signal

| SMILES | composite z-score |
| --- | --- |
| CN1C(=O)C2C(C1=O)C1C=C(CCCO)C2C(C2CC2)N1C (centres undefined) | -0.0683 |
| COC(=O)[C@@]1(Cc2ccc(F)cc2)[C@H]2c3cc(C(=O)N(C)C)n(Cc4cccc5ccccc45)c3C[C@H]2CN1C(=O)c1ccccc1 | 0.0568 |
| C[N+](C)(C)CCCC[C@@H]1NC(=O)[C@H]2C[C@@H](C(=O)O)[C@@H](c3ccc(O)cc3)N2C1=O | 0.0437 |
| C=CCN1C(=O)[C@]2(O[C@H](CCO)[C@@H]([Si](C)(C)c3ccc(OC)cc3)[C@@H]2C)c2cc(N3C(=O)c4ccccc4Oc4ccccc43)ccc21 | 0.568 |
| COc1cc2c(cc1OC)CN(C(=O)[C@@H]1[C@H]3C(=O)O[C@H](c4ccccc4)[C@H](c4ccccc4)N3[C@H](c3ccc(O)cc3)[C@@]13C(=O)Nc1ccc(C#CC4=CCCCC4)cc13)CC2 | 0.298 |
| COc1ccc([Si](C)(C)[C@@H]2[C@@H](CC(=O)N3CCC[C@H]3CO)O[C@]3(C(=O)N(Cc4cccc(N5C(=O)c6cccc7cccc5c67)c4)c4ccccc43)[C@H]2C)cc1 | 0.19 |
| O=C1O[C@@H](c2ccccc2)[C@@H](c2ccccc2)N2[C@@H](c3ccccc3OCCO)[C@]3(C(=O)Nc4ccc(C#CC5(O)CCCCCC5)cc43)[C@@H](C(=O)N3CCCCCCC3)[C@H]12 | 3.07 |
| COc1ccc(NN2C(C(O)c3ccccc3)C=CC3C(=O)N(C4CCCCC4)C(=O)C32)cc1 (centres undefined) | 0.0479 |
| COC(=O)[C@@]1(Cc2ccc(F)cc2)[C@H]2c3cc(C(=O)N4CCCC4)n(C[C@H](O)CO)c3C[C@H]2CN1C(=O)c1ccccc1 | 0.873 |
